Inconclusive results are not listed. Calls of active or inactive are those of the source. Calls follow the shape of the dose curve; as a rule, active = well fitted cell-killing curve with a large enough effect in the repeat runs; inconclusive = weak or mixed curves, or effect the other way; inactive = flat fitted curve, though single readings scatter.
% is scaled to controls: 0 for no effect and ±100 for the full control effect.

A short description of this assay: cAMP Responsive Elements (CRE) small molecule agonists, cell-based qHTS assay: qHTS cell viability counter screen (AID 2060914).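 Also: viability read after 3 h of compound exposure; nearly all actives have a fitted effect of over 50% in size.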 The conditions noted are these: CRE-bla HEK293T viability, CellTiter-Glo luminescence, 5 h; series mostly up to 92.4 µM; activity change, negative = cytotoxicity: at the top concentration. Put shortly: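 CRE-bla HEK 293T cells, plated 18 h at 37 °C, were exposed to compounds for 3 h at 37 °C/5% CO2. Viability was then measured in the same wells by CellTiter-Glo luminescence after 30 min at room temperature.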
(In general: qHTS replaces the single test concentration by a dilution series.)
Take `NCCc1ccc(O)cc1`: the Potency entry is “inactive”.

As to `c1nc[nH]n1`, the Potency result was “inactive”. On the same count and under the same terms, the same measure for `Nc1ccc(Cl)cc1`: “inactive”.

`CCCCCCCCCBr`: the “activity change, negative = cytotoxicity” value was -0.0983% (inactive). For `CCOP(=S)(OCC)SCSc1cc(Cl)ccc1Cl`, the “activity change, negative = cytotoxicity” value is -5.72% (inactive). With `CCCOC(=O)c1cncn1C(C)c1ccccc1` (configuration not stated), the “activity change, negative = cytotoxicity” value is 0.221% [at 42.5 µM] (inactive). On the same count and under the same terms, the same measure for `C[N+](C)(C)CCOC(=O)C(O)(c1ccccc1)c1ccccc1`: 1.06% [at 42.5 µM] (inactive). In the case of `CCOP(=O)(SC(C)CC)N1CCSC1=O` (configuration not stated), the “activity change, negative = cytotoxicity” value is 11.3% (inactive). `C=CC(=O)OCCCCOC(=O)C=C`: the “activity change, negative = cytotoxicity” value was 28.9% (inactive). On to `CC1(C)CC(=O)CC(C)(C)N1[O]`, for which the “activity change, negative = cytotoxicity” value is 0.182% (inactive). With `C#CCOC(C(=O)OCCN(C)C)(c1ccccc1)c1ccccc1`, the “activity change, negative = cytotoxicity” value is 10.2% [at 42.5 µM] (inactive).

On to `N#CNC#N`, for which the “activity change, negative = cytotoxicity” value was 2.5% (inactive).

The record behind these values is PubChem BioAssay (Tox21).
